Screen size: about 94,000 compounds; about 6,200 (6.6%) were called active. Inconclusive results (about 31%) are left out. The entries come from a sample that favours actives as a whole. Values without a mark were called inactive. Calls come from the whole dose curve; as a rule, active = well fitted inhibition curve with a large enough effect; inconclusive = small, poorly fitted or top-dose-only effect; inactive = flat fitted curve, though single readings scatter.
test: Cytotoxic Profiling in HEK 293 Cell Line of Diverse Libraries Using Quantitative High-Throughput Screening; conditions: HEK 293 viability, ATP luminescence (CellTiter-Glo), 48-72 h; series mostly up to 115 µM; activity change, negative = cytotoxicity: at the top concentration; note: nearly all actives have a fitted effect of over 60% in size
Source text: Cell-based phenotypic screening is a commonly used approach to discover biological pathways, novel drug targets, chemical probes and high-quality hit-to-lead molecules. Many hits identified from high-throughput screening campaign are ruled out through a series of follow-up potency, selectivity/specificity, and cytotoxicity assays. Prioritization of molecules with little or no cytotoxicity for a more in-depth downstream evaluation influence the future direction of projects, so cytotoxicity profiling of the screening libraries at early stage is essential for increasing the likelihood of candidate success. In this study, we analyzed results from a cell-based cytotoxicity screening campaign, comprising nearly 10,000 compounds in NCATS annotated libraries, and over 100,000 compounds in a diversity library, evaluated in four normal cell lines (HEK 293, NIH 3T3, CRL-7250 and HaCat) and a cancer cell line (KB 3-1, a HeLa subline) with overall screening outcomes, hit rates, pan-activity and selectivity. For the annotated library, we also examined the primary targets and mechanistic pathways regularly associated with cell death. To our knowledge, this is the first study to use high-throughput screening to profile large libraries for cytotoxicity assessment in both normal and cancer cell lines. In summary, the results generated here constitutes a valuable resource for the scientific community and provides insight on identifying cytotoxic compounds with particular mechanisms of action, and prioritizing compounds with suitable cytotoxicity profile for further evaluation.
HEK 293 cells were seeded into white 1536-well plates using a Multidrop Combi peristaltic dispenser (ThermoFisher, Waltham, MA) at a density of 250 cells/well in 5 uL of medium respectively. A pintool (Kalypsys) was used to transfer 23 nL of compound solution to the 1536-well assay plates. After 48 or 72 hr incubation at 37 degree Celsius, 5% CO2 and 95% humidity, 2.5 uL of CellTiter-Glo (Promega) was dispensed into each well using a dispenser (Aspect Automation, St. Paul, MN) with solenoid valves (Lee Valves, Westbrook CT). Plates were left at room temperature for 10 min before imaging the ATP-coupled luminescence using a ViewLux microplate imager (PerkinElmer, Waltham, MA).
% is set by controls: 0 for no effect and ±100 for the full control effect; potency is the fitted concentration of half-maximal effect.

| Structure (SMILES) | activity change, negative = cytotoxicity | Potency | outcome |
| --- | --- | --- | --- |
| CCc1noc(-c2cccn3c(CNC(=O)c4cccc(Cl)c4)nnc23)n1 | -11.2% |  |  |
| CN(CCc1ccccn1)[C@@H]1[C@H](O)[C@H](CO)O[C@@H]1CNC1CCOCC1 |  |  | inactive |
| Cc1nc(N2CCC(NC(=O)c3cnccn3)CC2)cc(C(F)(F)F)n1 | 0.535% |  |  |
| Cc1nc(CCNC(=O)C2CCCN(c3nc(-c4ccccc4)nc4c3CCC4)C2)n[nH]1 (configuration not stated) | -3.49% |  |  |
| Cc1cc(C[C@@H]2COC[C@@H]2NC(=O)CCCc2nc(-c3ccco3)no2)on1 |  |  | inactive |
| Cc1noc(C)c1[S+](=O)([O-])NC1CCN(Cc2cccc(-c3ccc(F)c(F)c3)c2)CC1 |  | 25.1 µM (active) |  |
| CN(C)C[C@@H]1CN(C)C[C@H]1NC(=O)c1ccnnc1 | -2.4% |  |  |
| O=C(NC1C[C@H]2CC[C@@H](C1)N2S(=O)(=O)c1ccc2c(c1)OCCO2)c1ccc(F)cc1 (some centres not stated) | -20.7% |  |  |
| O=C(Cn1c(=O)oc2ccccc21)NC1CCc2nn(CC3CC3)c(=O)n2CC1 (configuration not stated) | -3.93% |  |  |
| CC(=O)N1CCCN(C(=O)c2cnc3c(c2)N(C(=O)Cc2ccc(C(C)C)cc2)CCC3)CC1 |  |  | inactive |
| COc1cccc(CC(=O)N2CCC(CC3CC3)(NC(=O)c3ccccc3)CC2)c1 | -16.1% |  |  |
| Cc1nn(CCO)cc1-c1c(-c2ccccc2)ncn1CC(=O)O | -9.19% |  |  |
| O=C(c1ccccn1)N1CCCC(c2nc(CCOCC3CCOCC3)no2)C1 (configuration not stated) | -18.8% |  |  |
| CC1(C)[C@H](Cc2cc(CC3CCCCC3)on2)C[C@@H]1NC(=O)C1CCC1 |  | 35.5 µM (active) |  |
| COc1cccc([S+](=O)([O-])N2CCC(C(=O)N3CCC(N4CCOCC4=O)CC3)CC2)c1 |  |  | inactive |
| COCC(=O)NC[C@@H]1C=C(C)[C@H](CC(=O)Nc2ccccn2)C[C@H]1C(C)C | -20.1% [at 172 µM] |  |  |
| COc1ccc(-c2ccc(C(=O)N3CCN(C(=O)c4cccc(Cl)c4)CC3)cc2)nn1 | -0.234% |  |  |
| CCN(CC)c1ncccc1CNC(=O)Nc1ccc2c(c1)OCO2 | -14.6% |  |  |
| CNC(=O)[C@@H]1CN(C(=O)Cn2c(=O)oc3ccccc32)C[C@H]1c1nc(C)no1 | -8.64% |  |  |
| COc1ncc(CN2CCc3ncc(C(=O)Nc4ccccc4)n3CC2)cn1 | 3.76% [at 172 µM] |  |  |
| N#Cc1ccc(CN2CCC3(Cc4ccccc4NC3=O)C2)cc1 (configuration not stated) |  | 89.1 µM (active) |  |
| CC(C)NC(=O)N1CCCC1c1noc(COc2ccc(F)cc2)n1 (configuration not stated) |  |  | inactive |
| CN1CC(C(=O)NCc2ccccc2)NC1=O (configuration not stated) |  |  | inactive [at 172 µM] |
| CCOc1cc(=O)n2c(c1C(=O)NCc1cccc(Cl)c1)CCCC2 | -25.7% |  |  |
| COC[C@H]1NC(=O)CC[C@H]1C(=O)NCc1cccc(C(F)(F)F)c1 | 2.55% |  |  |
| COCCN1C(=O)Cc2ccccc2C1C(=O)NCC1CCCCC1 (configuration not stated) | 10% |  |  |

| Structure (SMILES) | activity change, negative = cytotoxicity | Potency | outcome |
| --- | --- | --- | --- |
| Cc1ccccc1S(=O)(=O)N1CCCC(CCC(=O)NCC2CCCCC2)C1 (configuration not stated) |  | 39.8 µM (active) |  |
| COc1ccccc1-c1[nH]nc2ncc(C(=O)N3CCN(Cc4ccccc4)CC3)nc12 |  | 100 µM (active) |  |
| CN1C[C@@H](NC(=O)c2ccc(C#N)cc2)C[C@H]1c1nc(-c2ccc(OC(F)(F)F)cc2)no1 |  | 22.4 µM (active) |  |
| COCCNC(=O)CN1C(=O)NC2(CCC(C(C)(C)C)CC2)C1=O (configuration not stated) | -19.9% |  |  |
| COc1ccc(Nc2ccc3c(n2)CN(Cc2ccccc2C)C(=O)CO3)cn1 |  | 100 µM (active) |  |
| O=C(C1CC=CC1)N1CCC2(CC1)NCCc1c2[nH]c2ccccc12 |  | 39.8 µM (active) |  |
| O=C(Cc1cccnc1)NC1CC(=O)N(Cc2cccc3ccccc23)C1 (configuration not stated) | -12.1% |  |  |
| COC(=O)NC1CCCN(c2ccc3nnc(C)n3n2)C1 (configuration not stated) |  |  | inactive [at 172 µM] |
| COCCN1C(=O)c2ccccc2C(C(=O)NC2CC2)C12CCCCC2 (configuration not stated) |  |  | inactive |
| COC1CCOC2(CCN(C(=O)c3cnccn3)CC2)C1 (configuration not stated) | -8.41% |  |  |
| O=C(C1Cn2cccc2C(=O)N1Cc1ccccc1)N1CCOCC1 (configuration not stated) | -8.46% |  |  |
| CNC(=O)N1CCC(C2CCN(C(=O)C3CC=CC3)C2)CC1 (configuration not stated) | -10.2% |  |  |
| COc1ccc(C(=O)N2CC(c3nnc(-c4ccncc4)o3)C3(CCOCC3)C2)cn1 (configuration not stated) | -1.02% |  |  |
| Cn1nnc(-c2ccc(C(=O)N[C@H]3C[C@@H]4OCC[C@H]34)cc2)n1 |  |  | inactive |
| O=C(Cn1nc2c(cc1=O)CCCC2)Nc1nc(-c2ccc3c(c2)OCO3)cs1 | 5.94% |  |  |
| CC(=O)Nc1ccc(-c2c(-c3ccc4c(c3)OCO4)nn(-c3cc(C)ccc3C)c2OC(C)=O)cc1 |  | 39.8 µM (active) |  |
| O=C(NC1CCCN(c2ccc3nnc(C4CC4)n3n2)C1)c1ccccn1 (configuration not stated) | 1.46% |  |  |
| COC(=O)c1nc(NC(=O)Cn2nc3c(cc2=O)CCCCC3)sc1C | -20.3% |  |  |
| CCNC(=O)N1CCC(n2c(C)cnc2C2CCC2)CC1 |  |  | inactive |
| COC(=O)[C@@H]1Cc2c([nH]c3ccccc23)[C@H]2C[C@H](NCCNC(C)=O)C[C@@H](c3ccc(C)cc3)N21 |  | 25.1 µM (active) |  |
| CCN1c2cc(C(=O)Nc3ccc(F)c(Cl)c3)ccc2C(=O)N2CCCCC21 (configuration not stated) |  | 39.8 µM (active) |  |
| CC(C)Oc1ccc(CN2CCCC(COc3ccccc3C(=O)N3CCCC3)C2)cc1 (configuration not stated) |  | 39.8 µM (active) |  |
| COCCn1c(C)nnc1-c1cc(-c2cccc(F)c2)ccn1 | -14.4% [at 172 µM] |  |  |
| COc1cc2c(cc1C(=O)N1CCC3(CCCN(C)C3=O)C1)CCC2 (configuration not stated) | -14% |  |  |
| C=C(C)CCC(C)N1CCC(N2CCC(C(=O)NCc3ccccn3)CC2)CC1 (configuration not stated) | -4.18% |  |  |
| COc1ccc2nc(C[C@@H]3C[C@@H](C(C)C)[C@H](CNC(=O)CC(C)(C)CC(=O)O)C=C3C)[nH]c2c1 | -19.4% |  |  |

From PubChem BioAssay AID1345083 (National Center for Advancing Translational Sciences (NCATS), 2018)
